Experimental findings from PMC4336329 (PLoS ONE, 2015) are described below.

The campaign covered roughly 310,000 compounds. About 14,000 (4.5%) showed an effect of 50% or more. The effect is printed as a negative number. What follows is part of a selection rich in strong results, with near analogues and random picks from the rest.
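Note: peak tail current of the secondary pulse compared with the same well before compound.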

human ether-à-go-go-related gene (hERG) potassium channel, sequence (Q12809 whole entry, looked up): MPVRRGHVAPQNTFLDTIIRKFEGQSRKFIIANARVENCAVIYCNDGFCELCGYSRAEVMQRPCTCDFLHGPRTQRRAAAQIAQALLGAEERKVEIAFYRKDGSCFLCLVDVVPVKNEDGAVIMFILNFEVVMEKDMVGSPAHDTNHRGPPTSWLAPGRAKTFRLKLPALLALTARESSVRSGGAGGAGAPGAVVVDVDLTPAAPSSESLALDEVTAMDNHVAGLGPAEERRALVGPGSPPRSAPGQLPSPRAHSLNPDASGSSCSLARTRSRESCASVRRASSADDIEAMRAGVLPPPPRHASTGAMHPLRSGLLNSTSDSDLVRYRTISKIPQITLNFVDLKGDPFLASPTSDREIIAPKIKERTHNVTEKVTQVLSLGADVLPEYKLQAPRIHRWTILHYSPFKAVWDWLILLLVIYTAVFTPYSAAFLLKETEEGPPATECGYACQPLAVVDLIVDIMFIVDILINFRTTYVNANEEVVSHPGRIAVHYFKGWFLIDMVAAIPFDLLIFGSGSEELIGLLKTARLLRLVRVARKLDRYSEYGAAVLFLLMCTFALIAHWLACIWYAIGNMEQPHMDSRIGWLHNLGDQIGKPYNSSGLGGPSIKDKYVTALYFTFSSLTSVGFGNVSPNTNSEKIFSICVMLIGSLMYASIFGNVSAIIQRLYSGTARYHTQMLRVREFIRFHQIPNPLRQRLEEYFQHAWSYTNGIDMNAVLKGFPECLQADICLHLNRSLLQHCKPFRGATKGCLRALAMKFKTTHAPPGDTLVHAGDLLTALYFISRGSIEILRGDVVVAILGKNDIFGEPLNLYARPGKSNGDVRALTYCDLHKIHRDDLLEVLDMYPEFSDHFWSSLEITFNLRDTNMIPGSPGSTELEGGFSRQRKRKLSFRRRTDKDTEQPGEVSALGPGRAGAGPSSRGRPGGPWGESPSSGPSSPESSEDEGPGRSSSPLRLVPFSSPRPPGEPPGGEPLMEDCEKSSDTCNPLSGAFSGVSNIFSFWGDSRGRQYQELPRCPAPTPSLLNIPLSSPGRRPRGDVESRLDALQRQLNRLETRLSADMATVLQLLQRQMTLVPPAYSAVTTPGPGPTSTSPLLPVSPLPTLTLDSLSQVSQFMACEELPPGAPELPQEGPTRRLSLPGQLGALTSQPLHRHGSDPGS

The assay has as its target human ether-à-go-go-related gene (hERG) potassium channel (human, UniProt Q12809). Description: primary screen, population patch clamp on CHO cells stably expressing hERG; higher = less effect of the substance.
In the case of `COc1ccccc1NC(=S)N(CCCN1CCOCC1)Cc1cccs1`, the “hERG current change (%, negative = inhibition) at 10uM” value was -35.6%.
On to `O=C1c2ccccc2C(=O)C1c1ccc(Cl)cc1`, for which the “hERG current change (%, negative = inhibition) at 10uM” value worked out at 8.89%.
With `CCOc1ccccc1NC(=O)NC1(C(=O)NCC2CCCO2)CCCCC1` (centres unmarked), the “hERG current change (%, negative = inhibition) at 10uM” value is on record as 15%.
As to `CCOC(=O)Cc1csc(NC(=O)c2sc3nc4cc(C)ccc4cc3c2N)n1`, the “hERG current change (%, negative = inhibition) at 10uM” value is -6.55%.
For `CCOC(=O)C1CCCN(C(=O)c2sc3nc(C)nc(N4CCOCC4)c3c2C)C1` (centres unmarked) the value was -3.42%; for `Cc1cc(=O)n2nc(N3CCC(C(=O)NCc4ccccc4)CC3)sc2n1`, -3.68%.
Consider `Cc1ccc(N2C(=O)NC3(CCCCC3)C2=O)cc1`, for which the “hERG current change (%, negative = inhibition) at 10uM” value is given as 9.24%.
In the case of `C/C(=N\Nc1ccc(Cl)c(C(=O)O)c1)c1ccccn1`, the “hERG current change (%, negative = inhibition) at 10uM” value is recorded as 5.73%.
For the compound `CCOc1ccc(S(=O)(=O)NCc2ccccc2)cc1C(N)=O`, the “hERG current change (%, negative = inhibition) at 10uM” value was 18.9%.
For `CS(=O)(=O)NC1c2cccc3cccc(c23)C1Sc1nncn1/N=C/c1ccco1` (centres unmarked) the value was -21.1%; for `CCC(=O)NNc1ncnc2ccccc12`, 9.38%.
For `Cc1cccc(NC(=O)c2nc[nH]c2C(=O)N2CCC(C)CC2)c1` the value was 1.29%; for `CN(Cc1nc(-c2cccs2)no1)CC1COCCO1` (centres unmarked), 1.17%; for `CC(C)CCn1c(=O)c2sccc2n2c(CCCC(=O)N3CCN(c4ccccn4)CC3)nnc12`, -65%.
For `COc1ccc2nc(C)cc(N3CC(C)OC(C)C3)c2c1` (centres unmarked) the value was -49.6%.
Turning to `CN1C(CC(=O)Nc2ccc(Cl)cc2Cl)c2ccccc2CC1(C)C` (centres unmarked), the “hERG current change (%, negative = inhibition) at 10uM” value was -76.7%.
Take `Cc1cc(NC(=O)CN2CCN(S(=O)(=O)c3ccc(Cl)cc3)CC2)no1`: the “hERG current change (%, negative = inhibition) at 10uM” value was found to be -15.4%.
For `CCN1CCCC1Cn1cnc2c([nH]c3ccc(OC)cc32)c1=O` (centres unmarked) the value was -66.1%.
For `Cn1c(=O)c([N+](=O)[O-])c(NCc2ccccc2)c2ccccc21` the value was 9.94%.
Regarding `O=C(Nc1ccc(N2CCOCC2)cc1)c1cccc(S(=O)(=O)N2CCCC2)c1`, the “hERG current change (%, negative = inhibition) at 10uM” value was found to be 1.96%.
In the case of `O=C(Nc1ccc(Cl)cc1Cl)c1csc(-c2cccnc2)n1`, the “hERG current change (%, negative = inhibition) at 10uM” value was -1.42%.
For `CN(C)C(/C=C/Nc1cccc([N+](=O)[O-])c1)=C(C#N)C#N` the value was -11.1%.
For `O=C(c1ccc(S(=O)(=O)Nc2ccccc2F)cc1)N1CCCCCC1` the value was 2.93%.
Consider `O=C1C2(CCC13COC(c1ccc(O)cc1)OC3)COC(c1ccc(O)cc1)OC2` (centres unmarked), for which the “hERG current change (%, negative = inhibition) at 10uM” value is on record as -2.43%.
With `CCS(=O)(=O)Nc1ccc(C2=NN(C(=O)c3ccco3)C(c3cccc(F)c3)C2)cc1` (centres unmarked), the “hERG current change (%, negative = inhibition) at 10uM” value is -32.4%.
For `O=C(CN1CCC(n2nnc3cc(C(F)(F)F)ccc32)CC1)NCc1cccs1` the value was -74.5%.
For `Cc1cc(Br)cc(Cl)c1OCC(=O)N1CCN(C(=O)c2ccco2)CC1` the value was -63.3%; for `Cc1ccc(NC(=O)CSc2nnc(-c3ccco3)o2)cc1`, 2.91%; for `Cc1ccc2[nH]c(O)c(N=NC(=O)CCc3ccccc3)c2c1Br`, 10.5%.
For `CSCc1nnc2n1-c1ccc(Cl)cc1C(c1ccccc1)=NC2` the value was -17%; for `CC(=O)c1cc(C#N)c(SCc2ccc([N+](=O)[O-])cc2)nc1C`, 17.7%.
Consider `COc1ccc(C(CC(=O)N2CCN(c3ccccc3)CC2)c2c(OC)cc(OC)c3ccc(=O)oc23)cc1` (centres unmarked), for which the “hERG current change (%, negative = inhibition) at 10uM” value was 1.88%.
On to `COc1ccc(S(=O)(=O)Nc2cc3c4c(c2)CC(=O)N4CCC3)cc1C`, for which the “hERG current change (%, negative = inhibition) at 10uM” value is recorded as -4.48%.
For `O=C(CSc1nnc(-c2ccco2)c(-c2ccco2)n1)Nc1ccccc1`, the “hERG current change (%, negative = inhibition) at 10uM” value is listed as -75.2%.
For `CC[C@]1(c2ccccc2)C(=O)N(C(=O)OC)N1C(=O)OC` the value was 25.2%; for `CCCCn1c(=O)n(CC(=O)Nc2ccc(C)c(Cl)c2)c(=O)c2c1ncn2Cc1ccco1`, -6.22%; for `COc1ccc(OC)c(NC(=O)CCN2CCN(c3ccccc3F)CC2)c1`, -22.1%.
Turning to `CCCS(=O)(=O)N1CCCC(C(=O)NCCCN2CCN(c3ccc(F)cc3)CC2)C1` (centres unmarked), the “hERG current change (%, negative = inhibition) at 10uM” value was -59.5%.
For `Cc1ccc(C(=O)N2CCN(c3ccc([N+](=O)[O-])cc3)CC2)o1` the value was -80.2%; for `COc1ccc(NC(=O)NCc2ccncc2)cc1`, 13.8%; for `Cc1ccc(O)c(-c2cc(-c3cccc(F)c3)n[nH]2)c1`, 23.6%.
For `O=C(c1ccco1)N1CCN(c2ncnc3scc(-c4cccs4)c23)CC1` the value was -63.9%.
With `C/C=C(/C)C(=O)O[C@@H]1c2c(ccc3ccc(=O)oc23)O[C@@H]1C(C)(C)OC(=O)/C(C)=C\C`, the “hERG current change (%, negative = inhibition) at 10uM” value is given as -0.936%.
For `CN(CC(=O)Nc1ccc(Cl)c(C(F)(F)F)c1)C(=O)C1CCC1` the value was -14.8%.
With `Cc1cc(C)n(CCC(=O)Nc2ccc3c(c2)OCCO3)n1`, the “hERG current change (%, negative = inhibition) at 10uM” value was 17.1%.
Turning to `O=C(O)/C=C\C(=O)N1CCc2ccccc21`, the “hERG current change (%, negative = inhibition) at 10uM” value was 27.9%.
`CCOc1ccc(Nc2c3c(nc4ncnn24)CC(C)CC3)cc1` (centres unmarked): the “hERG current change (%, negative = inhibition) at 10uM” value is -53.9%.
